Tb PYK inh: T. brucei pyruvate kinase inhibition; Q57TT1; TbPYK enzyme, Kinase-Glo Plus ATP luminescence, 45 min; Potency, µM (titrated, usually from 76.8 µM), for inactives: top-dose activity, negative = inhibition, usual class: inhibitors; 410,000 tested, 0.12% active; note: nearly all actives have a fitted effect of over 50% in size
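TbPYK + substrate in 50 mM TEA pH 7.2, 100 mM KCl, 10 mM MgCl2, 0.05% BSA, 0.01% Tween-20; cpd pinned; ADP 130 uM final; 45 min RT; Kinase-Glo Plus 10 min; luminescence endpoint.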
RE007 growth inh: less growth of the S. pombe RE007 Vpr strain | S. pombe RE007 Vpr strain, BacTiter-Glo ATP luminescence, 24 h | Potency, µM (top dose mostly 92.2 µM), without a hit: top-dose activity change, negative = less growth, usual class: inhibitors | 360,000 tested, 0.21% active; active = well fitted falling curve with a large enough effect; inconclusive = small, poorly fitted or top-dose-only effect; inactive = no such curve, though single readings can be large or run the other way; note: nearly all actives have a fitted effect of over 50% in size
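Fission yeast strain RE007, carrying one chromosomally integrated HIV-1 vpr copy, was seeded at OD 0.01 in PMG+AL medium with 23 nL pinned compound. After 24 h at 30 °C and 99% humidity, viability was read by BacTiter-Glo luminescence.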
LmPK inh: blocks Leishmania mexicana pyruvate kinase activity | Q27686 | 290,000 tested, 0.37% active | purified LmPK, Kinase-Glo ATP luminescence, 1 h | Potency, µM (series often up to 57.5 µM), without a hit: at the top dose activity change, negative = inhibition, hits mostly inhibitors | AID 1721
Target sequence (Q27686 whole entry, looked up): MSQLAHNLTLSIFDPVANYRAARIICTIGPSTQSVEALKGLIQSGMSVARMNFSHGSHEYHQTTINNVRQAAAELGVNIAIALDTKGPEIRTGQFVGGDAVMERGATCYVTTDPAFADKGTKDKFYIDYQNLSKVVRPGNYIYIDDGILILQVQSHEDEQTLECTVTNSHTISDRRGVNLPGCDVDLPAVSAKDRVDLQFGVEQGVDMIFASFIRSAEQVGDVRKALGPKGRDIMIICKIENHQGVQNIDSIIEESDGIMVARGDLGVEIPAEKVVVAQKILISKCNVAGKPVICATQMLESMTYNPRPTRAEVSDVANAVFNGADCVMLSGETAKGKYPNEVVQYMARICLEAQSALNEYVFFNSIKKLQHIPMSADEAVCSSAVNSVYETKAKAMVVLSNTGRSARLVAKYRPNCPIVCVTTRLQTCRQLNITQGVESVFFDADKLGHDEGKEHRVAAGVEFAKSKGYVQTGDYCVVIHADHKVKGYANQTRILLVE
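0.1 nM LmPK, 0.5 mM PEP, 0.1 mM ADP; 50 mM imidazole pH 7.2, 7 mM MgCl2, 50 mM KCl; 1 h RT. Kinase-Glo luminescence readout, normalized to no-enzyme (full inhibition) and uninhibited wells.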
Sm TGR inh: S. mansoni TGR enzyme inhibition; Q962Y6; purified TGR, DTNB reduction, TNB absorbance 405 nm; Potency, µM (doses to about 114 µM), for inactives: top-dose activity change, negative = inhibition, usual class: inhibitors; 360,000 tested, 3% active; note: nearly all actives have a fitted effect of over 60% in size
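Kinetic colorimetric format: TGR-catalysed, NADPH-driven DTNB reduction monitored via TNB absorbance. Enzyme dispensed at 20 nM; compound exposure 15 min at room temperature before reaction start.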
Starred values were filed as active, the others as inactive; [ ] = dose if it differs, or a comment. Hits are enriched below; roughly 3% of the tested compounds scored in any of these assays. Unless noted, calls come from the whole dose curve; as a rule, active = well fitted curve in the direction sought with a large enough effect; inconclusive = small, poorly fitted or top-dose-only effect, or another doubt; inactive = no such curve, though single readings can be large; an effect the other way counts as inactive or inconclusive. % is set by controls: 0 for no effect and ±100 for the full control effect; potency is the fitted concentration of half-maximal effect.

For Cc1ccc(N(CC(=O)NCCSCc2ccco2)S(C)(=O)=O)cc1 the results were Tb PYK inh 1.5%, RE007 growth inh -2.7%, LmPK inh 8.4% and Sm TGR inh 44.7µM*.
`c1ccc(-n2cnnn2)cc1` gave Tb PYK inh -1.7%.
`COCCOC(=O)CSc1ncccc1-c1nc2cc(C)c(C)cc2[nH]1` gave Tb PYK inh -7.0%, RE007 growth inh inconclusive, LmPK inh 14.1µM* and Sm TGR inh 17.7%.
For Nc1ccc(S(N)(=O)=O)cc1 the results were Tb PYK inh 5.5% and RE007 growth inh -4.0%[18.4 µM].
`COc1ccc(-c2nc3c(c4c2C[C@H](c2ccccc2)OC4)CN(C(=O)c2cc(I)ccc2F)CC3)c(C)c1` gave LmPK inh -3.4%[11.5 µM].
`O=C1NC(=O)/C(=C\c2ccc(Sc3ccc(Cl)cc3)o2)N1` gave Tb PYK inh -8.9%, RE007 growth inh -20.4%, LmPK inh 0.5% and Sm TGR inh 50.1µM*.
For Cc1cc(C)c(S(=O)(=O)NCC(c2ccco2)N2CCc3ccccc3C2)c(C)c1 (configuration not stated) the results were Tb PYK inh 8.0%, RE007 growth inh -8.3% and Sm TGR inh -18.2%.
For O=C(O)CCN1C(=O)/C(=C\c2ccc(-c3nc4ccccc4s3)o2)SC1=S the results were Tb PYK inh -13.4%, RE007 growth inh 4.7%, LmPK inh 6.3% and Sm TGR inh 50.1µM*.
`CC(=O)C1=C(c2ccccc2)OC(N)=C(C#N)C1c1ccccc1C` (configuration not stated) gave Tb PYK inh -5.8%, RE007 growth inh -15.2%, LmPK inh 6.2% and Sm TGR inh -3.0%.
`O=C(O)c1ccccc1-c1ccc(/C=C2\SC(=O)N(c3ccccc3)C2=O)o1` gave Tb PYK inh 0.2%, RE007 growth inh 1.4%, LmPK inh 2.2% and Sm TGR inh -3.4%.
`CC1=CC(C)(C)Nc2ccccc21` gave Tb PYK inh 6.0%, RE007 growth inh 2.6%, LmPK inh -7.3% and Sm TGR inh -16.4%.
`CCN1CCN(S(=O)(=O)c2ccc(Cl)c(C(=O)NC(C)c3ccccc3Cl)c2)CC1` (configuration not stated) gave Tb PYK inh 0.1%, RE007 growth inh -11.6% and Sm TGR inh -9.6%.
CCOC(=O)C1CCN(C(c2cccc(F)c2)c2c(O)cc(C)n(Cc3ccco3)c2=O)CC1 (configuration not stated) was read as Tb PYK inh 3.3% and Sm TGR inh 10µM*.
For CCN1CCN(C(c2ccccc2F)c2c(O)cc(C)n(CCOC)c2=O)CC1 (configuration not stated) the results were Tb PYK inh 1.0% and Sm TGR inh 7.94µM*.
CCC(=O)N1c2ccc(S(=O)(=O)CCC(=O)N3CCN(c4cc(C)ccc4C)CC3)cc2CC1C (configuration not stated) was read as Tb PYK inh 1.3% and Sm TGR inh -0.9%.
O=C(O)CCc1ccc(-c2ccc(Br)cc2)n1-c1cccc(O)c1 was read as Tb PYK inh -2.8%, RE007 growth inh -10.6%, LmPK inh -1.8% and Sm TGR inh 31.6µM*.
For N#CCSc1ccc(-c2nc3ccccc3[nH]2)cn1 the results were Tb PYK inh 0.4%, RE007 growth inh -29.2%, LmPK inh 25.1µM* and Sm TGR inh -1.5%[57.1 µM].
`O=C(NCCCN1CCCCCC1)c1cc2c(=O)oc3ccccc3c2s1` gave Tb PYK inh -0.2%, RE007 growth inh -21.5%, LmPK inh 2.7% and Sm TGR inh 50.1µM*.
`CCOc1ccc(NC(=O)CSc2ncc3c(n2)-c2ccc(Cl)cc2N(Cc2ccccc2)S3(=O)=O)cc1` gave Tb PYK inh -0.4% and Sm TGR inh -1.8%.
For Cc1cc(NC(=O)/C=C/c2ccco2)ccc1NC(=O)c1ccccc1 the results were Tb PYK inh -2.9%, RE007 growth inh 9.0%, LmPK inh 3.2% and Sm TGR inh 10µM*.
Screening Cc1cc(C)cc(NC(=O)C2CCCN(C(=O)c3cnn(-c4ccccc4)c3-n3cccc3)C2)c1 (configuration not stated) returned Tb PYK inh 1.5% and Sm TGR inh 6.5%.
`Cc1c(C(O)CN2CCN(Cc3ccc4c(c3)OCO4)CC2)c2ccccc2n1C` (configuration not stated) gave Tb PYK inh -6.9%, RE007 growth inh -11.6%, LmPK inh 4.7% and Sm TGR inh 28.2µM*.

High-throughput results as filed in PubChem.
